The record followed here is ChEMBL document CHEMBL4513216, “Probing the Open Global Health Chemical Diversity Library for Multistage-Active Starting Points for Next-Generation Antimalarials” (ACS Infect Dis, 2020).

Screen size: about 69,000 compounds; about 8,600 (12%) showed an effect of 50% or more. The sample holds strong results, similar compounds and a random draw of the others, so the mix is not that of the screen.

This assay concerns Plasmodium berghei. Kind of assay: Screen against P. berghei liver stage (PbLuc), transformed with Luciferase, at 10uM. The format is functional, HepG2. The note with it: tested at 10 uM.
On to `CC(=O)N1CCN(Cc2ccc3c(c2)OCCO3)CC(O)C1` (stereo not given), for which the INHIBITION is listed as 15.8%. Under `Cc1ccc(CN2CCN(C3CCC3)CC2CCO)o1` (stereo not given) stands 46.6%. Under `Cc1cccc(CNC(=O)CCc2c(C)nc3cc(O)nn3c2C)n1` stands 33.3%; under `Cc1cc2n(n1)CC(CNCc1ccc(-n3ccnc3C)nc1)CN2` (stereo not given), -13.575%. For `c1csc(N2[C@H](Cn3cncn3)C[C@@H]3CNCC[C@@H]32)n1`, the INHIBITION came out at -86.4%. Under `CN1CC(C(=O)NCCc2ccc(F)c(Br)c2)CC1=O` (stereo not given) stands -50.6%. Then `Cc1cc(C(=O)N2C[C@@H]3CC[C@H]2CN(C(=O)c2ccncc2)C3)cs1`, with 38%; and `CC(c1nc(C2CC2)no1)N1CCN(Cc2ccc(C#N)cc2)CC1` (stereo not given), with 57%.

In the case of `COCCN1CCC2(CC1)CN(C(=O)c1ccco1)CCO2`, the INHIBITION is 51.9%. `Cc1cccn2cc(CC(=O)N(CCN(C)C)CC3CCCO3)nc12` (stereo not given): the INHIBITION is 58.5%. Under `O=S(=O)(c1ccc(F)cc1)N1CCCC(c2nccs2)C1` (stereo not given) stands 13.5%; under `COc1ccc(CN2C[C@@H]3CN(C(=O)[C@H]4CCCO4)C[C@@H]3C2=O)cc1`, -43%.

With `O=C1NCCN(C(=O)CCN2CCCO2)C1c1cccc(F)c1` (stereo not given), the INHIBITION came out at 5.15%. Take `Fc1ccc(-c2noc([C@@H]3Cc4nc[nH]c4CN3)n2)cc1`: the INHIBITION is on record as -9.26%. Then `Cc1nc2cc(=O)[nH]n2c(C)c1CC(=O)Nc1cnn(C)c1`, with 15%; and `CC(=O)N(Cc1ccsc1)c1ccccc1`, with 24.2%; and `CN(CCOc1cccc(S(C)(=O)=O)c1)c1ccccc1`, with 81.1%. Under `CCc1nnc(N[C@H](C)c2cccc(OC)c2)o1` stands 8.48%; under `COCCCN1CCCC1c1noc(C2CC2)n1` (stereo not given), 2.97%.

For the molecule `CCCc1nc(NC2(COC)CCCC2)c2cnn(C)c2n1`, the INHIBITION stood at 22.6%. Then `CC(C)c1nnsc1CN1CCc2[nH]nc(-c3ccc(F)c(F)c3)c2C1`, with 70.4%; and `Cc1cccc(C(=O)NC(C)CN2CCCC2=O)n1` (stereo not given), with 4%; and `O=C(c1ccoc1)N1CCO[C@]2(CCC[C@H]2COCc2cccnc2)C1`, with -34.7%. Consider `O=C(CCn1ccnc1)N1C[C@@H](O)[C@H](Oc2cccc(F)c2)C1`, for which the INHIBITION is reported as -31%. Under `CC(=O)c1cccc(CN2CCCC23CCN(c2ccccn2)CC3)c1` stands 19.8%; under `O=S(=O)(NCC(O)c1ccoc1)c1ccc(Cl)s1` (stereo not given), 46.1%; under `CS(=O)(=O)NCC1CCCN(C(=O)c2ccc(F)c(F)c2)C1` (stereo not given), 53%. Under `CCCN1CCC(CC(=O)N2CCC(C(O)c3nccn3C)CC2)CC1` (stereo not given) stands 6.69%; under `CC1(C)CC(NC(=O)c2cnn(-c3ccccc3F)c2N)CC(C)(C)N1`, -33%; under `Cc1cccc(CN2Cc3[nH]nc(COCC4CC4)c3C2)n1`, 48.2%.
